# Tests used:
# Assay in all cases: DAPPL (digital affinity profiling via proximity ligation, sequencing); 10 mM Tris-HCl pH 7.5, 50 mM NaCl, 1 mM DTT, 4% glycerol, room temperature, 30 min; GST-TFs on glutathione beads, 16-mer random dsDNA library, 0.1% formaldehyde crosslink after washing; high values mean tight binding
# [1] = molecular target: T1, ELK3 (Homo sapiens, UniProt P41970 1-407); settings: protein: recombinant; tags: N-terminal GST; dsDNA, one strand shown
# T1 sequence: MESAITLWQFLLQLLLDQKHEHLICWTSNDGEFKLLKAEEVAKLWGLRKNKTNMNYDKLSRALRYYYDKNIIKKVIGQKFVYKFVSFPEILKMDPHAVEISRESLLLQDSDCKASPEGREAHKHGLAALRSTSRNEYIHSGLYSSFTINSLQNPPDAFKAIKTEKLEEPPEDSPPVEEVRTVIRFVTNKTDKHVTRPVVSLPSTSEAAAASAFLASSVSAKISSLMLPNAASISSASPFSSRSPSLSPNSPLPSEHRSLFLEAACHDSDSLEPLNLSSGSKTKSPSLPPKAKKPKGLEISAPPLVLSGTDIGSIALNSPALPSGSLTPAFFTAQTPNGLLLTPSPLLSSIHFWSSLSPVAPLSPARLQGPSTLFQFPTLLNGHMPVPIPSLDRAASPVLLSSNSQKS
# Outline: (§1)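 Pools were built from human transcription factors expressed in yeast as GST fusions, captured on glutathione beads and DNA-barcoded, along with a tag-only sample. Incubation with 200 nmole of a 16-mer random double-stranded DNA library lasted 30 min at room temperature in Tris/NaCl/DTT/glycerol buffer, and was followed by washing, 0.1% formaldehyde crosslinking, proximity ligation, PCR amplification and Illumina NextSeq500 sequencing. Binding signal is the quotient of each hexamer's read frequency for a factor and its frequency for the tag-only sample.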
# [2] = molecular target: HSF1 (Homo sapiens, UniProt Q00613 1-529); settings: protein: recombinant; tags: N-terminal GST; chain copies: 3; dsDNA, one strand shown
# HSF1, sequence (Q00613 whole entry): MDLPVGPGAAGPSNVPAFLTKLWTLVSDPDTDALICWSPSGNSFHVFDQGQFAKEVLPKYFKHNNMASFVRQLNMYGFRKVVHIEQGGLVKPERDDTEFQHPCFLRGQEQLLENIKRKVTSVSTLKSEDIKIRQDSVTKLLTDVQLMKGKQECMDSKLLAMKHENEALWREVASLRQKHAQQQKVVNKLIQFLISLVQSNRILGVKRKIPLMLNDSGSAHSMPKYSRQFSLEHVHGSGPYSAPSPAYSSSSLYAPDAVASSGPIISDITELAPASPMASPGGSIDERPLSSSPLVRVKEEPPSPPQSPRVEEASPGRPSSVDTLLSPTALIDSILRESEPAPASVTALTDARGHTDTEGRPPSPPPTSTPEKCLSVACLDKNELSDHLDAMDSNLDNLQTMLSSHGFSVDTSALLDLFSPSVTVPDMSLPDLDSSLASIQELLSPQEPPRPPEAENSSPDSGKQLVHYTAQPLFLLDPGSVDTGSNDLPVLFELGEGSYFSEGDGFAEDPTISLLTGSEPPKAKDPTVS
# Outline: as §1
# [3] = molecular target: T2, SPIC (Homo sapiens, UniProt Q8N5J4 1-248); settings: protein: recombinant; tags: N-terminal GST; dsDNA, one strand shown
# T2 sequence: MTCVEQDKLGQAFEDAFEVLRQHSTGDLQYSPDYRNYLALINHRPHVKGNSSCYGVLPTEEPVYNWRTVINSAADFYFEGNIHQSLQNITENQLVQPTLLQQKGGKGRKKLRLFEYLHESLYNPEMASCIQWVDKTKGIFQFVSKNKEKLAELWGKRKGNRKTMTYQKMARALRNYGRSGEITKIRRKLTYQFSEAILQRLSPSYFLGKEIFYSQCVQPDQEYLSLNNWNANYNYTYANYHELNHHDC
# Outline: as §1
# [4] = molecular target: CRX (Homo sapiens, UniProt O43186 1-299); settings: protein: recombinant; tags: N-terminal GST; dsDNA, one strand shown
# CRX, sequence (O43186 whole entry): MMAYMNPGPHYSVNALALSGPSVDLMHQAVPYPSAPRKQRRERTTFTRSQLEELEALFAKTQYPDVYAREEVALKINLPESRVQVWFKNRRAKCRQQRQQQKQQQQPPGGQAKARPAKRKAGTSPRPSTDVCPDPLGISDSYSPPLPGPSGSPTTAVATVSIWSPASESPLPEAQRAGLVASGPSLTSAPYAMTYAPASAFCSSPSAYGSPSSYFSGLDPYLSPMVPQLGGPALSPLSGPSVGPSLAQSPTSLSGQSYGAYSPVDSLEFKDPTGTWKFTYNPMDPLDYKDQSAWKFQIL
# Outline: as §1
# [5] = molecular target: T3, ELF5 (Homo sapiens, UniProt Q9UKW6-2 1-255); settings: protein: recombinant; tags: N-terminal GST; dsDNA, one strand shown
# T3 sequence: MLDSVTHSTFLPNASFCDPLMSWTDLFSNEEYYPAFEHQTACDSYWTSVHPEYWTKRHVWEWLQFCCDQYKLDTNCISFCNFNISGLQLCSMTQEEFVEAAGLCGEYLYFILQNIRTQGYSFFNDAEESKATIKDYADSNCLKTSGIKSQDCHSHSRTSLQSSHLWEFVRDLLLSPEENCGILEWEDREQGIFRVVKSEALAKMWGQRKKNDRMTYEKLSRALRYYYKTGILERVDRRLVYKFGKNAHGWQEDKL
# Outline: as §1
# [6] = molecular target: T4, ETV2 (Homo sapiens, UniProt O00321 1-342); settings: protein: recombinant; tags: N-terminal GST; dsDNA, one strand shown
# T4 sequence: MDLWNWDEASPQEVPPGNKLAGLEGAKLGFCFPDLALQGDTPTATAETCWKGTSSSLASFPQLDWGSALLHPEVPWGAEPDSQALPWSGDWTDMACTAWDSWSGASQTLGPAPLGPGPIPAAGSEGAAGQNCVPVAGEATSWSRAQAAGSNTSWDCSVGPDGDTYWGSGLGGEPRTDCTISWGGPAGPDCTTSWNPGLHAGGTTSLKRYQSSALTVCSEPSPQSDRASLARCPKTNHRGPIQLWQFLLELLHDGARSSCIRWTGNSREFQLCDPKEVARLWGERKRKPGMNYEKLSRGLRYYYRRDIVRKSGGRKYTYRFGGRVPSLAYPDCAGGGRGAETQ
# Outline: as §1
# [7] = molecular target: T5, FLI1 (Homo sapiens, UniProt Q01543 1-452); settings: protein: recombinant; tags: N-terminal GST; dsDNA, one strand shown
# T5 sequence: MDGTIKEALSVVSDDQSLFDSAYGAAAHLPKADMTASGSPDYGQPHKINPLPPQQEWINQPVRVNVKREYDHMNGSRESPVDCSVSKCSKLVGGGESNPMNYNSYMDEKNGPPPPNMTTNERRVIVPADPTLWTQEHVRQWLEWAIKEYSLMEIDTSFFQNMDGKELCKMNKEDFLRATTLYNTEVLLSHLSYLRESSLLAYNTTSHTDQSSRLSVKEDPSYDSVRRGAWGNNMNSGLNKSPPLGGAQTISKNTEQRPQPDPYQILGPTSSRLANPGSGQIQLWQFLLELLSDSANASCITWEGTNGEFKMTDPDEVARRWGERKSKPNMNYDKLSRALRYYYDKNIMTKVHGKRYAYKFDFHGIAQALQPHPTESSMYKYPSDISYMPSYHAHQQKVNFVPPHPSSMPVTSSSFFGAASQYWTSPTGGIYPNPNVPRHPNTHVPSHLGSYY
# Outline: as §1
Sequence,binding signal [1],binding signal [2],binding signal [3],binding signal [4],binding signal [5],binding signal [6],binding signal [7]
ATAATG,"1.22 fold enrichment (6-mer frequency, TF over GST control)","1.25 fold enrichment (6-mer frequency, TF over GST control)","1.21 fold enrichment (6-mer frequency, TF over GST control)","1.52 fold enrichment (6-mer frequency, TF over GST control)","1.07 fold enrichment (6-mer frequency, TF over GST control)",–,–
TAGGAT,"1.03 fold enrichment (6-mer frequency, TF over GST control)","1.35 fold enrichment (6-mer frequency, TF over GST control)","1.06 fold enrichment (6-mer frequency, TF over GST control)","1.81 fold enrichment (6-mer frequency, TF over GST control)","1.06 fold enrichment (6-mer frequency, TF over GST control)","1.03 fold enrichment (6-mer frequency, TF over GST control)",–
CCCCTA,"1.38 fold enrichment (6-mer frequency, TF over GST control)","1.02 fold enrichment (6-mer frequency, TF over GST control)","1.25 fold enrichment (6-mer frequency, TF over GST control)","1.15 fold enrichment (6-mer frequency, TF over GST control)","1.1 fold enrichment (6-mer frequency, TF over GST control)","1.06 fold enrichment (6-mer frequency, TF over GST control)",–
AGAGCT,–,"1.05 fold enrichment (6-mer frequency, TF over GST control)","1.04 fold enrichment (6-mer frequency, TF over GST control)","1.14 fold enrichment (6-mer frequency, TF over GST control)",–,–,–
GAGCTT,"1.02 fold enrichment (6-mer frequency, TF over GST control)","1.2 fold enrichment (6-mer frequency, TF over GST control)","1.09 fold enrichment (6-mer frequency, TF over GST control)","1.43 fold enrichment (6-mer frequency, TF over GST control)",–,–,–
GCGTCT,"1.13 fold enrichment (6-mer frequency, TF over GST control)","1.01 fold enrichment (6-mer frequency, TF over GST control)","1.11 fold enrichment (6-mer frequency, TF over GST control)",–,"1.08 fold enrichment (6-mer frequency, TF over GST control)","1.1 fold enrichment (6-mer frequency, TF over GST control)",–
TCACGG,"1 fold enrichment (6-mer frequency, TF over GST control)",–,–,–,"1.13 fold enrichment (6-mer frequency, TF over GST control)",–,"1.06 fold enrichment (6-mer frequency, TF over GST control)"
TGGGAA,"1 fold enrichment (6-mer frequency, TF over GST control)","1.05 fold enrichment (6-mer frequency, TF over GST control)","1.03 fold enrichment (6-mer frequency, TF over GST control)",–,"1.15 fold enrichment (6-mer frequency, TF over GST control)","1.02 fold enrichment (6-mer frequency, TF over GST control)",–
TGACGG,–,–,–,–,"1.06 fold enrichment (6-mer frequency, TF over GST control)",–,"1.01 fold enrichment (6-mer frequency, TF over GST control)"
TAGGGC,–,"1.05 fold enrichment (6-mer frequency, TF over GST control)","1.11 fold enrichment (6-mer frequency, TF over GST control)","1.22 fold enrichment (6-mer frequency, TF over GST control)","1.03 fold enrichment (6-mer frequency, TF over GST control)","1.12 fold enrichment (6-mer frequency, TF over GST control)",–
TGTAAG,"1.11 fold enrichment (6-mer frequency, TF over GST control)","1.09 fold enrichment (6-mer frequency, TF over GST control)","1.22 fold enrichment (6-mer frequency, TF over GST control)","1.32 fold enrichment (6-mer frequency, TF over GST control)","1.11 fold enrichment (6-mer frequency, TF over GST control)",–,–
CCCAAA,"1.1 fold enrichment (6-mer frequency, TF over GST control)","1.13 fold enrichment (6-mer frequency, TF over GST control)","1.04 fold enrichment (6-mer frequency, TF over GST control)","1.13 fold enrichment (6-mer frequency, TF over GST control)","1.06 fold enrichment (6-mer frequency, TF over GST control)","1.3 fold enrichment (6-mer frequency, TF over GST control)",–
TCAAGT,"1.13 fold enrichment (6-mer frequency, TF over GST control)","1.08 fold enrichment (6-mer frequency, TF over GST control)","1.12 fold enrichment (6-mer frequency, TF over GST control)","1.12 fold enrichment (6-mer frequency, TF over GST control)",–,"1.06 fold enrichment (6-mer frequency, TF over GST control)",–
TCGTAT,"1.01 fold enrichment (6-mer frequency, TF over GST control)","1.06 fold enrichment (6-mer frequency, TF over GST control)","1.06 fold enrichment (6-mer frequency, TF over GST control)","1.09 fold enrichment (6-mer frequency, TF over GST control)","1.01 fold enrichment (6-mer frequency, TF over GST control)","1.12 fold enrichment (6-mer frequency, TF over GST control)",–
TAGTAG,–,"1.2 fold enrichment (6-mer frequency, TF over GST control)","1.02 fold enrichment (6-mer frequency, TF over GST control)","1.25 fold enrichment (6-mer frequency, TF over GST control)",–,–,–
CGGTTA,"1 fold enrichment (6-mer frequency, TF over GST control)",–,–,–,"1.07 fold enrichment (6-mer frequency, TF over GST control)","1.06 fold enrichment (6-mer frequency, TF over GST control)","1.05 fold enrichment (6-mer frequency, TF over GST control)"
ACAAGA,–,"1 fold enrichment (6-mer frequency, TF over GST control)","1.06 fold enrichment (6-mer frequency, TF over GST control)",–,–,–,–
TGAAAT,–,"1.02 fold enrichment (6-mer frequency, TF over GST control)","1.01 fold enrichment (6-mer frequency, TF over GST control)","1.03 fold enrichment (6-mer frequency, TF over GST control)",–,"1.04 fold enrichment (6-mer frequency, TF over GST control)",–
TGGCGA,–,"1.03 fold enrichment (6-mer frequency, TF over GST control)","1.08 fold enrichment (6-mer frequency, TF over GST control)",–,–,–,–
ACACGG,–,–,"1.06 fold enrichment (6-mer frequency, TF over GST control)",–,"1.15 fold enrichment (6-mer frequency, TF over GST control)",–,–
CGCCCA,"1.04 fold enrichment (6-mer frequency, TF over GST control)",–,"1.06 fold enrichment (6-mer frequency, TF over GST control)",–,–,–,–
GAAGCC,"1.05 fold enrichment (6-mer frequency, TF over GST control)",–,"1 fold enrichment (6-mer frequency, TF over GST control)",–,"1.07 fold enrichment (6-mer frequency, TF over GST control)","1.04 fold enrichment (6-mer frequency, TF over GST control)",–
CAATGT,"1.01 fold enrichment (6-mer frequency, TF over GST control)",–,"1.13 fold enrichment (6-mer frequency, TF over GST control)",–,–,–,–
GTGCAT,"1.16 fold enrichment (6-mer frequency, TF over GST control)",–,"1.28 fold enrichment (6-mer frequency, TF over GST control)",–,"1.02 fold enrichment (6-mer frequency, TF over GST control)","1.02 fold enrichment (6-mer frequency, TF over GST control)",–
GGGAAA,–,"1.15 fold enrichment (6-mer frequency, TF over GST control)",–,–,"1.42 fold enrichment (6-mer frequency, TF over GST control)",–,–
